Paper PMC11062922 (Nature Chemical Biology, 2023)
Where two headings read alike, the source gives them in different places.

Experiments:
Set-up in all cases: species or system human, MV4-11 + K-562 + COLO205 + SK-N-BE2 + OVCAR-8
[1] = test system: CSNK1A1; conditions: read-out: apparent Kd, n = 1
[2] = test system: CSNK1D; conditions: read-out: apparent Kd, n = 1
[3] = test system: MAP2K1; conditions: read-out: apparent Kd, n = 1
[4] = test system: EPHA2; conditions: read-out: apparent Kd, compound concentrations: 100 nM and 1000 nM (sheet 'Samples'), n = 1
[5] = test system: EPHA4; conditions: read-out: apparent Kd, n = 1
[6] = test system: EPHB2; conditions: read-out: apparent Kd, n = 1
[7] = test system: EPHB4; conditions: read-out: apparent Kd, n = 1
[8] = test system: PDGFRB; conditions: read-out: apparent Kd, compound concentrations: 100 nM and 1000 nM (sheet 'Samples'), n = 1
[9] = test system: PIK3CD; conditions: read-out: apparent Kd, compound concentrations: 100 nM and 1000 nM (sheet 'Samples'), n = 1
[10] = test system: PRKD3; conditions: read-out: apparent Kd, compound concentrations: 100 nM and 1000 nM (sheet 'Samples'), n = 1
[11] = test system: TGFBR2; conditions: read-out: apparent Kd; compound concentrations: 100 nM and 1000 nM (sheet 'Samples'), CATDS: 0.37560252723777299; n = 1
[12] = test system: BUB1; conditions: read-out: apparent Kd, n = 1
[13] = test system: MAP2K2; conditions: read-out: apparent Kd, n = 1
[14] = test system: MAPK9; conditions: read-out: apparent Kd, n = 1
[15] = test system: T1, DJA1; conditions: read-out: apparent Kd, compound concentrations: 100 nM and 1000 nM (sheet 'Samples'), n = 1
T1 construct: gene DNAJA1

[16] = test system: MAP4K5; conditions: read-out: apparent Kd, n = 1
[17] = test system: NQO2; conditions: read-out: apparent Kd; compound concentrations:100 nM and 1000 nM (sheet 'Samples'); n = 1
[18] = test system: MAPKAPK2; conditions: read-out: apparent Kd, n = 1
[19] = test system: NLK; conditions: read-out: apparent Kd; compound concentrations:100 nM and 1000 nM (sheet 'Samples'); n = 1
[20] = compound concentrations:100 nM and 1000 nM (sheet 'Samples')

Question: For `COc1ccc(Nc2nccc(N3CCC(NC(=O)Nc4ccc5c(c4)OCO5)C3)n2)cc1` (stereo not drawn) [GSK1379745A], which potency estimated from few doses ([1]; compound concentrations: 100 nM and 1000 nM (sheet 'Samples'), CATDS: 4.3569659230054097E-2) is on record?
Answer: 1.26 µM

Question: And the potency estimated from few doses ([2]; compound concentrations: 100 nM and 1000 nM (sheet 'Samples'), CATDS: 3.4846409929325597E-2)?
Answer: 2.08 µM

Question: What about the potency estimated from few doses ([3]; compound concentrations: 100 nM and 1000 nM (sheet 'Samples'), CATDS: 3.9281553351087697E-2) of the same compound?
Answer: 1.56 µM

Question: Which potency estimated from few doses ([4]; CATDS: 3.25409539793877E-2) does the source give for `Cc1ccc(O)cc1Nc1ccnc2cc(-c3ccc(CN4CCCCC4)o3)ccc12` [GW557777X] here?
Answer: 0.0189 µM

Question: And the potency estimated from few doses ([5]; compound concentrations: 100 nM and 1000 nM (sheet 'Samples'), CATDS: 4.01782030303919E-2)?
Answer: 0.0104 µM

Question: What about the potency estimated from few doses ([6]; compound concentrations: 100 nM and 1000 nM (sheet 'Samples'), CATDS: 4.4697919041746297E-2) of the same compound?
Answer: 0.00787 µM

Question: And the potency estimated from few doses ([7]; compound concentrations: 100 nM and 1000 nM (sheet 'Samples'), CATDS: 5.8010916452344102E-2)?
Answer: 0.00417 µM

Question: What about the potency estimated from few doses ([8]; CATDS: 1.4075910538655201E-2) of the same compound?
Answer: 0.735 µM

Question: And the potency estimated from few doses ([9]; CATDS: 1.8513434924081099E-2)?
Answer: 0.151 µM

Question: And the potency estimated from few doses ([10]; CATDS: 1.7058744664209799E-2)?
Answer: 0.226 µM

Question: With `NC(=O)c1cccc(Nc2nccc(Nc3cccc4[nH]ncc34)n2)c1` [GW782612X] as the compound, how does the potency estimated from few doses [11] read?
Answer: 0.017 µM

Question: `CS(=O)(=O)Cc1ccc(Nc2nccc(-c3c(-c4cccc(NC(=O)C5CCCCC5)c4)nn4ncccc34)n2)cc1` [GSK350559A] was tested. Which potency estimated from few doses [12, 20] did it give?
Answer: 0.267 µM

Question: And the potency estimated from few doses [3, 20]?
Answer: 2.43 µM

Question: What about the potency estimated from few doses [13, 20] of the same compound?
Answer: 1.55 µM

Question: And the potency estimated from few doses [14, 20]?
Answer: 0.932 µM

Question: With `COc1cc(Nc2nccc(N3CCC(NC(=O)c4cccc(C#N)c4)C3)n2)cc(OC)c1OC` (stereo not drawn) [GSK1379751A] as the compound, how does the potency estimated from few doses ([15]; CATDS: 0.205535073981469) read?
Answer: 0.817 µM

Question: For `CNC(=O)c1ccccc1Nc1nc(Nc2cccc(CS(C)(=O)=O)c2)ncc1C.O=CO` [GSK1520489A], which potency estimated from few doses ([4]; CATDS: 2.7940284559804102E-2) is on record?
Answer: 0.0662 µM

Question: What about the potency estimated from few doses ([14]; compound concentrations: 100 nM and 1000 nM (sheet 'Samples'), CATDS: 1.0219205948468601E-2) of the same compound?
Answer: 1.17 µM

Question: And the potency estimated from few doses ([8]; CATDS: 9.8482456119854799E-3)?
Answer: 1.42 µM

Question: For `CN1CCN(Cc2ccc(NC(=O)Nc3ccc(N(C)c4ccnc(Nc5ccc(CS(C)(=O)=O)cc5)n4)cc3)cc2)CC1.Cl` [GW827654A], which potency estimated from few doses ([8]; CATDS: 3.4418079191200303E-2) is on record?
Answer: 1.86 µM

Question: For `CN1CCN(Cc2ccc(-c3ccc4c(Nc5ccc(Oc6ccccn6)cc5)ccnc4c3)o2)CC1` [GW567140X], which potency estimated from few doses ([13]; compound concentrations: 100 nM and 1000 nM (sheet 'Samples'), CATDS: 3.1784212717953002E-2) is on record?
Answer: 2.09 µM

Question: `Cn1cc(-c2cnc(N)c3c(-c4ccc5c(c4)CCN5C(=O)Cc4ccccc4)csc23)cn1` [GSK2593074A] was tested. Which potency estimated from few doses [16, 20] did it give?
Answer: 0.302 µM

Question: Which results are given for `N#Cc1cnc2cc(-c3cnc(CNCCN4CCOCC4)s3)ccc2c1Nc1ccc(Oc2ccccc2)cc1` [GW664114X]?
Answer: potency estimated from few doses ([3]; compound concentrations: 100 nM and 1000 nM (sheet 'Samples'), CATDS: 5.9486551355906997E-2): 0.606 µM; potency estimated from few doses ([13]; compound concentrations: 100 nM and 1000 nM (sheet 'Samples'), CATDS: 6.4354786580358606E-2): 0.499 µM; potency estimated from few doses ([16]; compound concentrations: 100 nM and 1000 nM (sheet 'Samples'), CATDS: 0.103025865385486): 0.199 µM

Question: `CN(C)Cc1ccc(-c2ccc3c(Nc4ccc(Oc5ccccn5)cc4)ccnc3c2)o1` [GW567148X] was tested. Which potency estimated from few doses ([5]; compound concentrations: 100 nM and 1000 nM (sheet 'Samples'), CATDS: 2.1324962018011699E-2) did it give?
Answer: 0.824 µM

Question: What about the potency estimated from few doses ([6]; compound concentrations: 100 nM and 1000 nM (sheet 'Samples'), CATDS: 2.3863521838316901E-2) of the same compound?
Answer: 0.615 µM

Question: And the potency estimated from few doses ([7]; compound concentrations: 100 nM and 1000 nM (sheet 'Samples'), CATDS: 2.5851405238779799E-2)?
Answer: 0.509 µM

Question: For `CC(=O)c1c(-c2ccncc2)[nH]c(-c2ccncc2)c1C` [GW493036X], which potency estimated from few doses ([1]; compound concentrations: 100 nM and 1000 nM (sheet 'Samples'), CATDS: 4.1725323261606301E-2) is on record?
Answer: 0.874 µM

Question: What about the potency estimated from few doses [2, 20] of the same compound?
Answer: 2.04 µM

Question: And the potency estimated from few doses [17]?
Answer: 1.11 µM

Question: How did the potency estimated from few doses ([15]; CATDS: 0.221714333862437) turn out when `Nc1ncc(-c2cn[nH]c2)c2scc(-c3ccc4c(c3)CCN4C(=O)Cc3ccccc3)c12` [GSK2593067A] was run?
Answer: 0.118 µM

Question: What about the potency estimated from few doses ([16]; compound concentrations: 100 nM and 1000 nM (sheet 'Samples'), CATDS: 8.2420323237496707E-2) of the same compound?
Answer: 0.674 µM

Question: What about the potency estimated from few doses ([9]; CATDS: 0.15776824540953199) of the same compound?
Answer: 0.196 µM

Question: With `CC(=O)N1CCN(c2ccc(Nc3nccc(-c4sc(C(C)C)nc4-c4cccc(NS(=O)(=O)c5ccccc5)c4)n3)cn2)CC1` [GSK1645872A] as the compound, how does the potency estimated from few doses ([12]; compound concentrations: 100 nM and 1000 nM (sheet 'Samples'), CATDS: 3.26865073204873E-2) read?
Answer: 0.604 µM

Question: What about the potency estimated from few doses ([10]; CATDS: 5.5326802343899903E-2) of the same compound?
Answer: 0.227 µM

Question: `CS(=O)(=O)Cc1ccc(Nc2nccc(-c3c(-c4cccc(NC(=O)c5c(F)cccc5F)c4)nn4ccccc34)n2)cc1` [GSK323543A] was tested. Which potency estimated from few doses ([18]; compound concentrations: 100 nM and 1000 nM (sheet 'Samples'), CATDS: 7.72685747843148E-2) did it give?
Answer: 0.87 µM

Question: `COc1cc2ncn(-c3cc(OCCCc4ccccc4)c(C(N)=O)s3)c2cc1OC` [GSK205189A] was tested. Which potency estimated from few doses [5, 20] did it give?
Answer: 1.25 µM

Question: What about the potency estimated from few doses [6, 20] of the same compound?
Answer: 0.697 µM

Question: What about the potency estimated from few doses [7, 20] of the same compound?
Answer: 0.636 µM

Question: How did the potency estimated from few doses [12, 20] turn out when `CNc1nccc(-c2c(-c3ccc(F)cc3)ncn2C2CCN(C)CC2)n1` [SB-222903] was run?
Answer: 1.92 µM

Question: What about the potency estimated from few doses [1, 20] of the same compound?
Answer: 0.139 µM

Question: And the potency estimated from few doses [2, 20]?
Answer: 0.0111 µM

Question: What about the potency estimated from few doses [14, 20] of the same compound?
Answer: 0.462 µM

Question: And the potency estimated from few doses [18, 20]?
Answer: 0.049 µM

Question: What about the potency estimated from few doses [19] of the same compound?
Answer: 0.0191 µM

Question: Which results are given for `Fc1ccc(-c2c(-c3ccncc3)[nH]c3nccnc23)cc1` [RO1155697-000]?
Answer: potency estimated from few doses [12, 20]: 1.97 µM; potency estimated from few doses [1, 20]: 0.667 µM; potency estimated from few doses [2, 20]: 0.00823 µM; potency estimated from few doses [14, 20]: 0.368 µM

Question: How did the potency estimated from few doses [16, 20] turn out when `COc1cc2ncn(-c3cc(OCc4cccs4)c(C(N)=O)s3)c2cc1OC` [GSK312948A] was run?
Answer: 0.116 µM
